# Literature values in PubChem BioAssay AID977610.
# In all, about 3,600 compounds went through this assay and about 3,600 (100%) were called active. No cut-off is given here; in the data, nearly all actives have Ki up to about 18000 µM. So high a share suggests a set chosen from earlier hits. The list shows a part of the results. Numbered stars: 1 amine (or outer) side, 2 acyl side, 3 side chain; on linkers, the order of the positions; unused ones are H or OH. Bridge positions count the residues as written; N and C are the ends. Where a SMILES comes first, the peptide text is derived from it. Square brackets hold non-standard residues; d marks the D form. Peptide text beside a SMILES is read from it. [ ]: non-standard residue; d: D form. The star is where a group is joined. X1 = C[C@@H](C(=O)[*:2])n1cc([C@@H]2CCCN2[*:1])nn1; Orn(CH(NH2)2) = NC(N)NCCC[C@H](N)C(=O)O; Cbz = O=C(OCc1ccccc1)*; Dap = NC[C@H](N)C(=O)O; Nlys = NCCCCNCC(=O)O
# Experiment: PubChem AID 977610
# Details: PDB protein-ligand complexes, literature Ki
compound,measurement,setting,value
O=C(O)CC1(CC(=O)N2CCN(C(c3ccccc3)c3ccccc3)CC2)CCCC1,Ki,"protein: Dehydrosqualene synthase, PDB entry 3tfn",0.27 µM (active)
CO[C@H]1CC[C@H](OC)[C@@H](NC(=O)CN2CCN(Cc3ccc4c(c3)OCO4)CC2)C1,Ki,"protein: E. coli beta-Glucuronidase, PDB entry 4jhz",0.957 µM (active)
NCCCC[C@H](NC(=O)Cc1ccc(Cl)c(Cl)c1)C(=O)N[C@@H](CCCCN)C(=O)NCC1CCC(NC(N)N)CC1 (some centres undefined),Ki,"protein: SERINE PROTEASE SUBUNIT NS2B, SERINE PROTEASE NS3, PDB entry 2yol",0.13 µM (active)
Cn1nc(N)c2c[n+]([C@@H]3O[C@H](CO[P+](O)(O)O)[C@@H](O)[C@H]3O)c3nc[nH]c1c23,Ki,"protein: Deoxyribonucleoside 5'-monophosphate N-glycosidase (D69N mutation), PDB entry 4fyh",14 µM (active)
N#Cc1cccc(Cn2cc(NC(=O)c3n[nH]c4ccccc34)cn2)c1,Ki,"protein: Tyrosine-protein kinase ITK, PDB entry 4pp9",0.043 µM (active)
CCc1[nH]c2nc(Oc3cncnc3)nc(N3C[C@@H]4C(N)[C@@H]4C3)c2c1Cl (some centres undefined),Ki,"protein: DNA gyrase subunit B, PDB entry 4gee",0.001 µM (active)
COc1ccc(OCCN2C[C@H]([C@H](O)CO)[C@H]3CCC[C@@H](C2=O)N3S(=O)(=O)c2cc(Cl)cc(Cl)c2)cc1OC,Ki,"protein: Peptidyl-prolyl cis-trans isomerase FKBP51, PDB entry 4w9p",0.016 µM (active)
COc1ccc(OCCN2C[C@H]([C@@H](O)CO)[C@H]3CCC[C@@H](C2=O)N3S(=O)(=O)c2cc(Cl)cc(Cl)c2)cc1OC,Ki,"protein: Peptidyl-prolyl cis-trans isomerase FKBP51, PDB entry 4w9o",0.017 µM (active)
O=C(O)c1cc2[nH]c3ccccc3c2cc1Cl,Ki,"protein: E. coli sliding clamp, DNA polymerase III subunit beta, PDB entry 4n99",216 µM (active)
Cc1ccc(CSc2nc3c(c(=O)[nH]2)CCC3)cc1,Ki,"protein: Matrix metalloproteinase-13, PDB entry 4l19",0.8 µM (active)
N#C[C@H]1CC(=O)NC(=O)N1[C@@H]1O[C@H](CO[P+](O)(O)O)[C@@H](O)[C@H]1O,Ki,"protein: Mt orotidine 5'-monophosphate decarboxylase (OMPDC) K72A mutant, PDB entry 2zz2",29 µM (active)
O=c1ccn([C@@H]2O[C@H](CO)[C@@H](O[P+](O)(O)O)[C@H]2O)c(=O)[nH]1,Ki,"protein: bovine seminal ribonuclease, PDB entry 1n3z",63.2 µM (active)
Cc1cc(=O)[nH]c(=O)n1[C@@H]1O[C@H](CO[P+](O)(O)O)[C@@H](O)[C@H]1O,Ki,"protein: Orotidine 5'-phosphate decarboxylase, PDB entry 3wjw",134 µM (active)
O=c1ccn([C@@H]2O[C@H](CO)[C@@H](O)[C@H](O)[C@H]2O)c(=O)[nH]1,Ki,"protein: Glycogen phosphorylase, muscle form, PDB entry 3t3d",12.4 µM (active)
O=c1cnn([C@@H]2O[C@H](CO[P+](O)(O)O)[C@@H](O)[C@H]2O)c(=O)[nH]1,Ki,"protein: Methanothermobacter thermautotrophicus ODCase mutant K42A, PDB entry 1km3",12.4 µM (active)
same,Ki,"protein: orotidine 5'-monophosphate decarboxylase from Saccharomyces cerevisiae (D91N), PDB entry 3gdt",0.064 µM (active)
O=c1ccn([C@@H]2O[C@H](CO[P+](O)(O)O)[C@@H](O)[C@H]2O)c(=O)[nH]1,Ki,"protein: D312N mutant of human orotidyl-5'-monophosphate decarboxylase, PDB entry 3ex6",220 µM (active)
same,Ki,"protein: Mt orotidine 5'-monophosphate decarboxylase (OMPDC), PDB entry 3g1d",330 µM (active)
same,Ki,"protein: orotidine 5'-monophosphate decarboxylase from P.falciparum, PDB entry 2za3",210 µM (active)
CC(C)(C)OC(=O)N[C@H](C(=O)NO)c1ccc(-n2cccn2)cc1,Ki,"protein: M1 family aminopeptidase A-M1, PDB entry 4r5t",0.8 µM (active)
same,Ki,"protein: M17 leucyl aminopeptidase A-M17, PDB entry 4r6t",0.03 µM (active)
CC(C)(C)C(=O)N[C@@H](C(=O)NO)c1ccc(-n2cccn2)cc1,Ki,"protein: M1 family aminopeptidase A-M1, PDB entry 4r5v",0.7 µM (active)
CCOC(=O)c1cc(C#N)c(N2CCC(C(=O)NS(=O)(=O)Cc3ccccc3)CC2)nc1C,Ki,"protein: P2Y12R, PDB entry 4ntj",0.0439 µM (active)
CC(C[P+](O)(O)O)C(=O)O (centres undefined),Ki,"protein: PHOSPHO-2-DEHYDRO-3-DEOXYHEPTONATE ALDOLASE DAH7PS, PDB entry 4uma",3.9 µM (active)
CC(C)C[C@H](NC(=O)[C@H](C)NC(=O)OCc1ccccc1)C(=O)N[C@@H](CCC(=O)N(C)C)C(=O)O (Cbz-Ala-Leu-Glu(NMe2)-OH),Ki,"protein: Genome polyprotein, PDB entry 4inh",0.56 µM (active)
CC(=O)NC[C@@H](C=O)NC(=O)[C@H](Cc1ccccc1)NC(=O)[C@H](CC(C)C)NC(=O)OCc1ccccc1 (Cbz-Leu-Phe-[Dap](Ac)-aldehyde),Ki,"protein: 3C-like protease, PDB entry 4imq",1.5 µM (active)
CC(C)C[C@H](NC(=O)OCc1ccccc1)C(=O)N[C@@H](Cc1ccccc1)C(=O)N[C@H](C=O)CCC(=O)N(C)C (Cbz-Leu-Phe-Glu(NMe2)-aldehyde),Ki,"protein: Genome polyprotein, PDB entry 4imz",0.12 µM (active)
COc1cc([C@@H]2Nc3ccc(C(N)N)cc3[C@H]3c4ccccc4C[C@H]32)c(-c2ccc(C(=O)O)cc2)cc1O,Ki,"protein: Factor VII, PDB entry 4ish",0.0019 µM (active)
CC(=O)N[C@H]1CNC[C@H](O)[C@@H](O)[C@@H]1O,Ki,"protein: Beta-hexosaminidase 1, PDB entry 4mss",0.4 µM (active)
COc1cc2c(c(OC)c1OC)-c1ccc(OC)c(=O)cc1[C@@H](NC(C)=O)CC2,Ki,"protein: Tubulin, PDB entry 4o2b",1.8 µM (active)
CC[C@H](C)[C@@H]1NC(=O)[C@@H]2CCCN2C(=O)[C@@H]2CCCN2C(=O)[C@H]([C@@H](C)CC)NC(=O)[C@H](CO)NC(=O)[C@H](CCCCN)NC(=O)[C@H]([C@@H](C)O)NC(=O)[C@@H]2CSSC[C@H](NC1=O)C(=O)N[C@@H](Cc1ccccc1)C(=O)N1CCC[C@H]1C(=O)N[C@@H](CC(=O)O)C(=O)NCC(=O)N[C@@H](CCCNC(N)N)C(=O)N2,Ki,"protein: bovine ?-trypsin, PDB entry 1sfi",0.0001 µM (active)
CC[C@H](C)[C@@H]1NC(=O)[C@H](C)n2cc(nn2)[C@@H]2CCCN2C(=O)[C@H]([C@@H](C)CC)NC(=O)[C@H](CO)NC(=O)[C@H](CCCCN)NC(=O)[C@H]([C@@H](C)O)NC(=O)[C@@H](NC(=O)[C@H](CCCNC(N)N)NC(=O)CN)CSSC[C@@H](C(=O)N[C@@H](Cc2ccccc2)C(=O)O)NC1=O (H-G[Orn(CH(NH2)2)]CTKSI[X1]ICF-OH; disulfide 3-10),Ki,"protein: bovine CATIONIC TRYPSIN, PDB entry 4abi",0.0063 µM (active)
NCCCC[C@@H]1NC(=O)[C@H](CCC(N)=O)NC(=O)[C@H](Cc2ccc(O)cc2)NC(=O)[C@@H](NC(=O)[C@H](Cc2cccc3ccccc23)NC(=O)[C@H](CCCNC(N)N)NC(=O)[C@@H](N)CCCNC(N)N)CSSC[C@@H](C(=O)N[C@@H](CCCNC(N)N)C(=O)NCC(=O)N2CCC[C@@H]2C(=O)O)NC(=O)[C@H](CCCNC(N)=O)NC(=O)[C@H](CCCNC(N)N)NC(=O)[C@H](Cc2ccc(O)cc2)NC(=O)[C@@H]2CCCN2C(=O)[C@H]2CCCN2C1=O,Ki,"protein: C-X-C chemokine receptor type 4, Lysozyme Chimera(CXCR4-3), PDB entry 3oe0",0.0025 µM (active)
CC[C@H](C)[C@@H]1NC(=O)[C@@H]2CCCN2C(=O)[C@@H]2CCCN2C(=O)[C@H]([C@@H](C)CC)NC(=O)[C@H](CO)NC(=O)CN(CCCCN)C(=O)[C@H]([C@@H](C)O)NC(=O)[C@@H](NC(=O)[C@H](CCCNC(N)N)NC(=O)CN)CSSC[C@@H](C(=O)N[C@@H](Cc2ccccc2)C(=O)O)NC1=O (H-G[Orn(CH(NH2)2)]CT[Nlys]SIPPICF-OH; disulfide 3-11),Ki,"protein: Cationic trypsin, PDB entry 4hgc",0.0001 µM (active)
